In PubChem BioAssay AID1159580 (chemical genetic matrix, 2015):
The whole screen tested about 5,500 compounds, of which about 2,000 (36%) were called active. Roughly 18% stayed inconclusive and do not appear here. No stated cut-off is given here; in the data, active means normalized growth mostly below about 0.91 (no sharp cut-off); inconclusive means no clear call, values can overlap the other calls; inactive means mostly above about 0.92. This is one part of the list.

Assay: chemical genetic growth profiling, strain panel (AID 1159580);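 further: tested at 20 µM; growth read once vehicle control cultures reached saturation at 30 °C; 1 = growth at the plate median or of vehicle wells; lower values mean less growth of the strain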
Settings: growth OD

Measured: normalized growth

O=[N+]([O-])/N=C1/NCCN1Cc1ccc(Cl)cc1
inactive: S. cerevisiae deletion strains, locus YAL013W, strain DEP1, hits give low values 0.994 | S. cerevisiae deletion strains, locus YBR021W, strain FUR4, hits give low values 0.992 | S. cerevisiae deletion strains, locus YBR229C, strain ROT2, hits give low values 0.968 | S. cerevisiae deletion strains, locus YCL029C, strain bik1, hits give low values 0.99 | S. cerevisiae deletion strains, locus YDL035C, strain GPR1, hits give low values 0.988 | S. cerevisiae deletion strains, locus YDL074C, strain BRE1, hits give low values 1.05 | S. cerevisiae deletion strains, locus YDL101C, strain DUN1, hits give low values 0.993 | S. cerevisiae deletion strains, locus YDL134C, strain PPH21, hits give low values 0.984 | S. cerevisiae deletion strains, locus YDL185W, strain tfp1, hits give low values 0.986 | S. cerevisiae deletion strains, locus YDL192W, strain arf1, hits give low values 0.993 | S. cerevisiae deletion strains, locus YDR101C, strain arx1, hits give low values 0.998 | S. cerevisiae deletion strains, locus YDR150W, strain NUM1, hits give low values 1 | S. cerevisiae deletion strains, locus YDR162C, strain NBP2, hits give low values 1.02 | S. cerevisiae deletion strains, locus YDR318W, strain mcm21, hits give low values 0.984 | S. cerevisiae deletion strains, locus YDR388W, hits give low values 0.994 | S. cerevisiae deletion strains, locus YDR502C, strain sam2, hits give low values 0.988 | S. cerevisiae deletion strains, locus YEL061C, strain CIN8, hits give low values 0.989 | S. cerevisiae deletion strains, locus YER110C, hits give low values 0.986 | S. cerevisiae deletion strains, locus YER155C, strain BEM2, hits give low values 1 | S. cerevisiae deletion strains, locus YER167W, strain BCK2, hits give low values 0.988 | S. cerevisiae deletion strains, locus YGL078C, strain dbp3, hits give low values 0.995 | S. cerevisiae deletion strains, locus YGL086W, strain mad1, hits give low values 0.979 | S. cerevisiae deletion strains, locus YGL248W, strain PDE1, hits give low values 0.979 | S. cerevisiae deletion strains, locus YGR078C, strain PAC10, hits give low values 1.02 | S. cerevisiae deletion strains, locus YGR135W, strain pre9, hits give low values 0.992 | S. cerevisiae deletion strains, locus YGR229C, strain SMI1, hits give low values 1 | S. cerevisiae deletion strains, locus YGR252W, strain gcn5, hits give low values 0.989 | S. cerevisiae deletion strains, locus YHR030C, strain SLT2, hits give low values 0.963 | S. cerevisiae deletion strains, locus YHR079C, strain IRE1 (second series), hits give low values 0.987 | S. cerevisiae deletion strains, locus YHR094C, strain hxt1, hits give low values 0.996 | S. cerevisiae deletion strains, locus YHR129C, strain ARP1, hits give low values 0.994 | S. cerevisiae deletion strains, locus YHR200W, strain rpn10, hits give low values 0.988 | S. cerevisiae deletion strains, locus YIL066C, strain RNR3, hits give low values 0.985 | S. cerevisiae deletion strains, locus YIL073C, strain SPO22, hits give low values 0.995 | S. cerevisiae deletion strains, locus YIL125W, strain kgd1, hits give low values 0.993 | S. cerevisiae deletion strains, locus YIR030C, strain dcg1, hits give low values 0.988 | S. cerevisiae deletion strains, locus YJL095W, strain BCK1, hits give low values 1.01 | S. cerevisiae deletion strains, locus YJL134W, strain LCB3, hits give low values 0.987 | S. cerevisiae deletion strains, locus YJL168C, strain set2, hits give low values 0.992 | S. cerevisiae deletion strains, locus YJL187C, strain SWE1 (second series), hits give low values 0.985 | S. cerevisiae deletion strains, locus YJR043C, strain POL32, hits give low values 1 | S. cerevisiae deletion strains, locus YJR075W, strain HOC1, hits give low values 0.998 | S. cerevisiae deletion strains, locus YKL009W, strain mrt4, hits give low values 1.01 | S. cerevisiae deletion strains, locus YKL068W, hits give low values 0.991 | S. cerevisiae deletion strains, locus YKL085W, strain MDH1 (second series), hits give low values 0.989 | S. cerevisiae deletion strains, locus YKL085W, strain MDH1, hits give low values 0.989 | S. cerevisiae deletion strains, locus YKL190W, strain CNB1, hits give low values 0.997 | S. cerevisiae deletion strains, locus YKR001C, strain vps1, hits give low values 0.983 | S. cerevisiae deletion strains, locus YLR039C, strain RIC1, hits give low values 1.01 | S. cerevisiae deletion strains, locus YLR058C, strain SHM2, hits give low values 0.986 | S. cerevisiae deletion strains, locus YLR102C, strain apc9, hits give low values 0.996 | S. cerevisiae deletion strains, locus YLR262C, strain YPT6, hits give low values 1.02 | S. cerevisiae deletion strains, locus YLR268W, strain sec22, hits give low values 0.995 | S. cerevisiae deletion strains, locus YLR330W, strain CHS5, hits give low values 0.988 | S. cerevisiae deletion strains, locus YLR342W, strain FKS1 (second series), hits give low values 0.965 | S. cerevisiae deletion strains, locus YLR371W, strain rom2, hits give low values 0.987 | S. cerevisiae deletion strains, locus YLR418C, strain cdc73, hits give low values 1 | S. cerevisiae deletion strains, locus YML016C, strain PPZ1, hits give low values 0.999 | S. cerevisiae deletion strains, locus YML032C, strain rad52, hits give low values 0.98 | S. cerevisiae deletion strains, locus YML124C, strain tub3, hits give low values 0.985 | S. cerevisiae deletion strains, locus YMR078C, strain ctf18, hits give low values 0.981 | S. cerevisiae deletion strains, locus YMR223W, strain ubp8, hits give low values 0.993 | S. cerevisiae deletion strains, locus YMR263W, strain SAP30, hits give low values 1 | S. cerevisiae deletion strains, locus YMR307W, strain GAS1, hits give low values 1.03 | S. cerevisiae deletion strains, locus YNL067W, strain RPL9B, hits give low values 1.01 | S. cerevisiae deletion strains, locus YNL128W, strain TEP1, hits give low values 0.989 | S. cerevisiae deletion strains, locus YNL153C, strain GIM3, hits give low values 1 | S. cerevisiae deletion strains, locus YNL233W, strain BNI4, hits give low values 1 | S. cerevisiae deletion strains, locus YNL250W, strain rad50, hits give low values 0.987 | S. cerevisiae deletion strains, locus YNL271C, strain bni1, hits give low values 0.992 | S. cerevisiae deletion strains, locus YNL298W, strain CLA4, hits give low values 0.989 | S. cerevisiae deletion strains, locus YNL307C, strain MCK1, hits give low values 0.992 | S. cerevisiae deletion strains, locus YNL322C, strain KRE1, hits give low values 0.992 | S. cerevisiae deletion strains, locus YNR052C, strain pop2, hits give low values 0.975 | S. cerevisiae deletion strains, locus YOL006C, strain TOP1, hits give low values 1.03 | S. cerevisiae deletion strains, locus YOL012C, strain htz1 0.909 | S. cerevisiae deletion strains, locus YOL147C, strain pex11, hits give low values 0.991 | S. cerevisiae deletion strains, locus YOR061W, strain CKA2, hits give low values 0.992 | S. cerevisiae deletion strains, locus YOR069W, strain VPS5, hits give low values 0.97 | S. cerevisiae deletion strains, locus YOR136W, strain idh2, hits give low values 0.992 | S. cerevisiae deletion strains, locus YOR144C, strain elg1, hits give low values 0.994 | S. cerevisiae deletion strains, locus YOR184W, strain ser1, hits give low values 0.998 | S. cerevisiae deletion strains, locus YOR316C, strain cot1, hits give low values 0.989 | S. cerevisiae deletion strains, locus YPL055C, strain LGE1, hits give low values 1.03 | S. cerevisiae deletion strains, locus YPL241C, strain CIN2, hits give low values 0.997 | S. cerevisiae deletion strains, locus YPR119W, strain clb2, hits give low values 0.987 | S. cerevisiae deletion strains, locus YPR141C, strain kar3, hits give low values 0.988 | S. cerevisiae deletion strains, locus YPR163C, strain tif3, hits give low values 0.982 | S. cerevisiae deletion strains, locus YPR167C, strain met16, hits give low values 0.996 | S. cerevisiae deletion strains, strain wtn01, hits give low values 0.983 | S. cerevisiae strains, strain wild type, hits give low values 0.989
